# HMGR II inh: inhibitors of class II HMG-CoA reductase from Enterococcus faecalis; purified E. faecalis HMGR, NADPH absorbance 340 nm kinetic; inhibition, % at 10 µM; 190,000 compounds, 0.41% hits; AID 1066;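 active = inhibition above a set limit, the median over all tested compounds plus 3 SD, cut at about 9.5% in these data; inconclusive = no clear call, values can overlap the other calls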;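 note: enzyme runs in reverse so mevalonate oxidation gives rising NADPH absorbance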
# Autophagy HCS: alters autophagy in cells. MEF GFP-LC3 puncta imaging; test concentration mostly 10 µM. calls only at 10 µM (by protocol). 190,000 compounds, 0.98% hits. AID 463193;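 active = percentage of spot-positive cells more than 3 SD above its plate mean, without a fluorescence outlier flag or 80% toxicity; inconclusive = no clear call, values can overlap the other calls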
# INS promoter inh: TRM-6 insulin promoter activity inhibition. 130,000 compounds, 0.9% hits. TRM-6 cells (human fetal islet line), insulin promoter-eGFP reporter, imaging; reporter expression induced with tamoxifen. inhibition, % at 2 µM;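 active = inhibition above the mean plus 3 SD, with well images judged a real hit on visual review, cut at about 60% in these data, passing the limit was not always enough; inconclusive = inhibition over the cutoff but images rejected on review; inactive = inhibition not above the cutoff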
# Insulin prom up: MIN6 insulin promoter up-regulation; MIN6 insulin promoter-GFP reporter, high-content imaging; active compounds read high; z-score at 5 µM; 190,000 compounds, 0.3% hits; AID 1625;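 active = z-score above 3 at 5 µM with at least 500 cells counted in the well; inconclusive = wells under 500 cells, flagged as cytotoxic or low count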
# Numbers stand for hits; n = inactive; u = inconclusive; x = no result given; + = active, no number. Rows were chosen to be rich in hits. Some 1.9% of all compounds tested hit in one or more screens of this group.
SMILES,HMGR II inh,Autophagy HCS,INS promoter inh,Insulin prom up
N=c1c(-c2nc3ccccc3[nH]2)cc(C(=O)c2ccco2)nn1-c1ccccc1,n,n,n,n
Cn1c(NNC(=O)C2CCCCC2)cc(=O)n(C)c1=O,n,+,x,n
CC1(C)CC(=O)C=C(NC2=CC3OC(c4ccccc4)OCC3OC2=O)C1 (configuration not stated),n,n,n,n
O=C(CCl)Nc1cc(-c2ccccc2)nn1-c1ccccc1,n,+,86.7,x
Cc1cc(-c2ccccc2)c2c3c(c(-c4ccccc4)n2n1)c(=O)n(C)c(=O)n3C,n,+,n,n
CSc1nnc(C)c(/C=C/Nc2ccc(F)cc2F)n1,n,n,x,n
CC(C(=O)N1CCCCCC1)c1ccc([N+](=O)[O-])cc1 (configuration not stated),n,n,x,n
COc1cc(S(=O)(=O)N2CCOCC2)ccc1NC(=O)COC(=O)C12CC3CC(CC(C3)C1)C2,n,n,n,3.9
CCOC(=O)c1cc(C#N)c(SCC(=O)OC)[nH]c1=O,x,x,x,n
CN1CCN/C1=C(/C(Cl)=C(Cl)Cl)[N+](=O)[O-],n,n,x,n
CCOCCCNc1nc2c(C)cccn2c(=O)c1/C=C1\SC(=S)N(CC(C)C)C1=O,n,+,n,x
C(=C1/CCCC2=C1Nc1ncnn1C2c1ccccc1)/c1ccccc1 (configuration not stated),n,n,73.0,n
CC1=C(C#N)c2nc(N)c(C#N)c(C)c2/C1=C\c1ccc(C)cc1,n,+,n,n
COc1ccc(-n2c(SCCC(=O)O)nnc2-c2ccncc2)cc1,n,n,81,n
O=S(=O)(Nc1ccc(S(=O)(=O)N2CCCCCC2)cc1)c1cccs1,n,n,86,x
c1ccc(-c2csc3ncnc(NCCN4CCOCC4)c23)cc1,n,n,81,x
COc1ccc(-c2oc3ncnc(NCCCN4CCOCC4)c3c2-c2ccc(OC)cc2)cc1,n,n,x,n
CNC(=S)/N=C/NOCc1ccc(Cl)cc1Cl,n,+,n,n
COc1ccc(-c2cc3cc(OC)c(OC)cc3c(C)n2)cc1C,x,x,x,n
CCOc1ccccc1-n1nnnc1SCC(=O)O,x,x,x,n
O=C(Nc1ccccc1F)c1ccc(OCc2ccccc2)cc1,n,+,n,n
COc1cccc(OCCCn2cc(/C=C3/C(=N)N4C=C(C)SC4=NC3=O)c3ccccc32)c1,n,n,n,n
COCC1CCN(Cc2nc(-c3ccc(OC)cc3)no2)CC1,n,n,x,n
COc1cc(/C=N/NC(=O)c2ccncc2)ccc1OC(=O)c1ccc([N+](=O)[O-])cc1,n,n,100.0,n
O=C(CCNS(=O)(=O)c1cccs1)N1CCCCCC1,n,+,n,n
SMILES,HMGR II inh,Autophagy HCS,INS promoter inh,Insulin prom up
CN(Cc1ccccc1)c1ncc(C=O)s1,n,n,x,n
COc1cc(/C=N/NC(=S)NCCN2CCOCC2)cc(OC)c1O,n,n,n,n
CC(=O)c1nc(N2C(=O)CC(Cc3cc(C)cc(C)c3)C2=O)sc1C (configuration not stated),n,+,n,n
COc1cccc(-n2nnnc2SCC(=O)NC2CCCC2)c1,n,n,75.0,n
CC(=O)NC1C(=O)N(Cc2ccccc2)c2ccc(Br)cc21 (configuration not stated),x,x,x,n
Cc1ccc(/C=C/C(=O)N(Cc2cccs2)C2CCS(=O)(=O)C2)cc1 (configuration not stated),x,x,x,n
O=C(O)CSc1ncn[nH]1,n,n,76.7,n
CC(C)CC(=O)N/C(N)=N/c1nc2ccccc2o1,x,x,x,n
O=C(N/N=C/C=C/c1ccccc1)NC1CCCCC1,n,+,x,n
Cn1cnnc1Sc1cc(N2CCN(S(=O)(=O)c3ccc4ccccc4c3)CC2)ccc1[N+](=O)[O-],n,n,x,n
CCOC(=O)CNNC(=O)Nc1ccc(Cl)c(Cl)c1,n,n,75,n
Cc1c(-c2ccnc3cc(C(=O)O)nn23)cnn1C,n,+,n,n
CC(NC(=O)CN1CCc2ccccc21)c1ccccc1 (configuration not stated),n,n,n,n
CCOC(=O)CNC(=O)c1cn(CC)c(=O)c2cc(OC)c(OC)cc12,n,n,x,n
CN(c1cccc(NC(=O)c2cccc([N+](=O)[O-])c2)c1)S(C)(=O)=O,n,n,x,x
CC(C)(C)c1ccc(NC(=O)Cn2cnc3cc([N+](=O)[O-])ccc3c2=O)cc1,n,+,x,n
C/C(=N/NC(=O)c1cc(-c2ccc(Br)s2)[nH]n1)c1ccco1,n,n,x,n
COc1nc(OC)nc(N2CCC(C(=O)NCc3cccs3)CC2)n1,n,n,n,3.48
CCOC(=O)c1sc(NC(=O)COC(=O)C(CCSC)NC(C)=O)nc1C (configuration not stated),n,n,x,n
N#CC(C(=O)NCc1ccccc1)c1nc2ccccc2nc1N1CCCC1 (configuration not stated),n,+,n,n
N#CC(C(=O)NCCc1ccccc1)c1nc2ccccc2nc1N1CCCCC1 (configuration not stated),n,n,x,n
COc1ccc(C(C)=O)cc1COC(=O)c1cccnc1SC,n,n,x,n
O=C(NCCCN1CCOCC1)c1cc(C(=O)C2CCCCC2)c[nH]1,n,n,x,n
C/C(CC(=O)Nc1cc(Cl)ccc1C)=N\NC(N)=O,x,x,x,n
COc1ccc2c(c1)c(CC(=O)Nc1cccc(S(N)(=O)=O)c1)c(C)n2C(=O)c1ccc(Cl)cc1,x,x,x,n
SMILES,HMGR II inh,Autophagy HCS,INS promoter inh,Insulin prom up
O=C(CO/N=C/c1ccc(OC(F)F)cc1)NC1CCCC1,n,n,x,n
O=C(Nc1ccc2c(c1)OCO2)OCc1ccccc1,n,n,100,n
COC(=O)c1c(-c2ccc(OC)c(OC)c2)csc1N,n,n,80.0,n
COc1ccc(NC2=Nc3ccccc3N3C2=Nc2c(c(C)nn2-c2ccc(C)cc2)C3c2cccnc2)cc1 (configuration not stated),n,n,n,3.08
COc1ccccc1/C=C/C(=O)OCC(=O)Nc1ccccc1Sc1ccccc1,11.2,n,n,n
N#Cc1c(N(CCO)CCO)nc(N)c2c(N)nc3c(c12)CC(=O)N3CC1CCCO1 (configuration not stated),x,x,x,n
Cc1cc(C)c(S(C)(=O)=O)c(Oc2ccc(F)cc2)n1,10,n,x,n
O=C(/C(=C/c1cccnc1)n1ccnc1)c1ccc(Cl)cc1Cl,x,x,x,n
O=C(NCCSc1ccccc1)c1ccc(CN2CCOCC2)cc1,x,x,x,n
O=C(Cc1ccccc1)N[C@@H](Cc1ccc(O)cc1)C(=O)O,x,x,x,n
Cc1ccc(C(=O)NCC(=O)N/N=C/c2cccs2)cc1C,n,n,n,n
Cc1ccc(O)c(CC(C)C)n1,n,n,84.4,n
COc1ccc(NC(=S)N(CCN2CCOCC2)Cc2ccccc2F)cc1,11.9,n,n,n
O=C(O)C1C2CCC(O2)C1C(=O)NCc1ccc(Cl)cc1 (configuration not stated),n,n,62,n
CC(=O)c1ccc(N2Cc3ccccc3C3(CCOCC3)C2=N)cc1,n,n,n,x
CCCc1nc2oc(C(=O)c3ccccc3)c(N)c2c2c1COC(C)(C)C2,n,n,n,u
Cc1ccc(N2CCCn3c2cc(C)c(C#N)c3=O)cc1C,9.8,n,n,n

# High-throughput results as filed in PubChem BioAssay.
